In PubChem BioAssay AID434958 (Southern Research Specialized Biocontainment Screening …, 2010):
Hit rate of the full screen: of about 1,200 compounds, about 400 (33%) were called active. How the calls were made is not given here. Only a sample is shown. Measured potencies and affinities stand elsewhere.

assay: mammalian cell cytotoxicity, dose response, cytotoxicity control (AID 434958); conditions: cytotoxicity counter-screen; series mostly up to 40 µM;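 further: cells exposed to compound for 72 hours before readout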

Q: For `CC(C(=O)Nc1nc2ccccc2[nH]1)N1C(=O)C2CC=CCC2C1=O` (stereo not given), which outcome is on record?
A: Its outcome is “inactive”.

Q: Which outcome does the source give for `CCC(=O)NC(=S)Nc1ccc(-c2nc3ccccc3s2)cc1` here?
A: The outcome was “inactive”.

Q: With `CCOc1ccc(S(=O)(=O)n2nnc3ccccc32)cc1C(C)C` as the molecule, how does the outcome read?
A: The outcome was “inactive”.

Q: Which outcome does the source give for `COC(=O)c1c(-c2ccc(OC)cc2)oc2ccc(-c3cc(OC)c(OC)c(OC)c3)cc12` here?
A: The outcome was “inactive”.

Q: With `O=C(NCCC1=CCCCC1)NC1CCCCC1` as the molecule, how does the outcome read?
A: The outcome was “inactive”.

Q: For `CCC1CCCCN1C(=O)CSc1nnc(-c2ccc(Cl)s2)o1` (stereo not given), which outcome is on record?
A: The outcome was “inactive”.

Q: Which outcome does the source give for `O=C(NCc1ccco1)c1cc2n(n1)C(C(F)(F)F)CC(c1ccc(F)cc1)N2` (stereo not given) here?
A: The outcome was “inactive”.

Q: For `O=C(CN1CCN(c2ccccn2)CC1)Nc1ccc(Cl)c(C(F)(F)F)c1`, which outcome is on record?
A: The outcome was “inactive”.

Q: Which outcome does the source give for `N#Cc1ccc(NC(=O)COC(=O)C2=COCCO2)cc1` here?
A: The outcome was “inactive”.

Q: With `CCOC(=O)c1c(C)oc2c1c(CN1CCN(C(=O)OCC)CC1)c(O)c1ccccc12` as the molecule, how does the outcome read?
A: The outcome was “inactive”.

Q: With `COc1cc2c(cc1OC)C(c1ccccc1)CC2=O` (stereo not given) as the molecule, how does the outcome read?
A: The outcome was “inactive”.

Q: Which outcome does the source give for `Cc1ccccc1Cn1cc(NC(=O)CSc2nc3c(c(C(F)(F)F)n2)CCc2ccccc2-3)cn1` here?
A: Its outcome is “inactive”.

Q: With `CCO[C@H]1OC(C(=O)NCc2nc3ccccc3[nH]2)=C[C@@H](c2cn(C(C)=O)c3ccccc23)[C@@H]1CCCO` as the molecule, how does the outcome read?
A: The outcome was “inactive”.

Q: With `CCCc1c(C)nc2c(OC)cccc2c1SCC(=O)O` as the molecule, how does the outcome read?
A: Its outcome is “inactive”.

Q: For `O=C(O/N=C\c1ccc(N2CCCCC2)c([N+](=O)[O-])c1)c1c(F)cccc1F`, which outcome is on record?
A: Its outcome is “inactive”.

Q: Which outcome does the source give for `c1ccc2c(c1)Cn1nc(Cc3nc4c(s3)CCCC4)nc1-2` here?
A: The outcome was “inactive”.

Q: With `COc1ccc2nc(NC(=O)NC3CCCCC3)sc2c1` as the molecule, how does the outcome read?
A: The outcome was “inactive”.

Q: With `CC(=O)c1ccc(N2CCN(c3ncc(C(F)(F)F)cc3Cl)CC2)cc1` as the molecule, how does the outcome read?
A: Its outcome is “inactive”.

Q: With `O=C(Nc1ccc(Cl)cc1F)c1cccc2ccccc12` as the molecule, how does the outcome read?
A: The outcome was “inactive”.

Q: For `CCc1ccccc1NC(=O)CNC(=O)c1cc(C2CC2)nn1-c1ccccc1`, which outcome is on record?
A: Its outcome is “inactive”.

Q: Which outcome does the source give for `O=C(NCc1ccc2c(c1)OCO2)Nc1ccc2ccccc2c1` here?
A: The outcome was “inactive”.

Q: For `CCN(CC)C(=O)CSc1nnc2nnc3cc(OC)ccc3n12`, which outcome is on record?
A: The outcome was “inactive”.

Q: With `CN1C/C(=N\S(=O)(=O)c2ccccc2)N(C)C1=O` as the molecule, how does the outcome read?
A: The outcome was “inactive”.

Q: With `Cn1cccc1/C=C1/C(=O)NC(=O)N(Cc2ccc(F)cc2)C1=O` as the molecule, how does the outcome read?
A: The outcome was “inactive”.

Q: For `COCCNC(=S)N/N=C1\CC(C)CC(C)(C)C1` (stereo not given), which outcome is on record?
A: The outcome was “inactive”.

Q: For `CC(=O)Nc1cccc(-n2nnc(SCC(=O)Nc3ccc(F)c(Cl)c3)n2)c1`, which outcome is on record?
A: The outcome was “inactive”.

Q: With `COC(=O)CN1C(CN2CCOCC2)=Nc2ccc(Br)cc2C1c1ccccc1` (stereo not given) as the molecule, how does the outcome read?
A: Its outcome is “inactive”.

Q: Which outcome does the source give for `CSc1ccc(/C=C/C(=O)Nc2ccccc2)cc1` here?
A: Its outcome is “inactive”.

Q: With `CCOc1ccc(N2C(=O)CC(N)C2=O)cc1` (stereo not given) as the molecule, how does the outcome read?
A: The outcome was “inactive”.

Q: With `O=C(NC1CCCCCCC1)c1ccc(Br)cc1` as the molecule, how does the outcome read?
A: Its outcome is “inactive”.

Q: For `CCCC(C)NC(=O)c1ccc(OCc2ccc(Cl)cc2)c(OC)c1` (stereo not given), which outcome is on record?
A: The outcome was “inactive”.

Q: With `Cc1ccc(C)c(N2CCN(C3CCCC(C)C3)CC2)c1` (stereo not given) as the molecule, how does the outcome read?
A: Its outcome is “inactive”.

Q: With `O=C(Nc1ccc(Cl)cc1)C1CC2CCCC(C1)C2=O` (stereo not given) as the molecule, how does the outcome read?
A: The outcome was “inactive”.

Q: Which outcome does the source give for `Cc1ccc(NC(=O)CSc2n[nH]c(-c3ccco3)n2)cc1` here?
A: The outcome was “inactive”.

Q: With `CCCC(C(=O)N1CCOCC1)N1C(=O)C2C3C=CC(C3)C2C1=O` (stereo not given) as the molecule, how does the outcome read?
A: The outcome was “inactive”.

Q: For `Cc1c(C(=O)c2ccccc2)oc2ccc3ccccc3c12`, which outcome is on record?
A: The outcome was “inactive”.

Q: With `Cc1ccc(C(=O)Nc2c(C)cc(C)c3cccnc23)cc1` as the molecule, how does the outcome read?
A: The outcome was “inactive”.

Q: Which outcome does the source give for `COCCOC(=O)c1c(C)oc2ccc(OC(=O)c3c(OC)cccc3OC)cc12` here?
A: Its outcome is “inactive”.

Q: With `COc1ccc(-c2c(-c3ccsc3)oc3ccc(N4CCOCC4)cc23)cc1` as the molecule, how does the outcome read?
A: Its outcome is “inactive”.

Q: Which outcome does the source give for `Cc1nn(C)c(C)c1C1C(C#N)=C(N)OC2=C1C(=O)CCC2` (stereo not given) here?
A: The outcome was “inactive”.

Q: Which outcome does the source give for `Cc1cccnc1NC(=O)c1cc2ccccc2oc1=O` here?
A: Its outcome is “inactive”.

Q: With `Cc1ccc(C)c(NC(=O)C2Cc3ccccc3CN2C(=O)OCc2ccccc2)c1` (stereo not given) as the molecule, how does the outcome read?
A: Its outcome is “inactive”.

Q: For `CNc1ccccc1NC(=O)C1CCCN1C(=O)OCc1ccccc1` (stereo not given), which outcome is on record?
A: The outcome was “inactive”.

Q: With `O=C(NC(=S)N1CCOCC1)c1ccc([N+](=O)[O-])cc1` as the molecule, how does the outcome read?
A: The outcome was “inactive”.

Q: For `NC(=O)CN1C(=O)C(O)(CC(=O)/C=C\C=C\c2ccccc2)c2ccccc21` (stereo not given), which outcome is on record?
A: Its outcome is “inactive”.

Q: Which outcome does the source give for `C=CCC(Nc1ccccc1)C12C=CC(O1)C(C(=O)OC)=C2C(=O)OC` (stereo not given) here?
A: The outcome was “inactive”.

Q: For `COc1ccc2ccccc2c1/C=N/NC(=O)c1cccc(C)c1`, which outcome is on record?
A: The outcome was “inactive”.

Q: Which outcome does the source give for `COc1cc(C(=O)N/N=C/c2ccc(OC(=O)c3cccc(C)c3)cc2)ccc1O` here?
A: Its outcome is “inactive”.

Q: For `Cc1ccccc1NC(=O)/C(C#N)=C\c1cc(C)n(-c2ccc(C(=O)O)cc2)c1C`, which outcome is on record?
A: Its outcome is “inactive”.

Q: For `Cc1cc(C)c(OCC(=O)Nc2nc3ccccc3[nH]2)c(C)c1`, which outcome is on record?
A: Its outcome is “inactive”.

Q: For `O=C(COc1ccc2ccccc2c1)Nc1nc2ccccc2[nH]1`, which outcome is on record?
A: The outcome was “inactive”.

Q: For `Cc1ccc(SCc2c(C#N)c3ccccc3n2C)cc1`, which outcome is on record?
A: Its outcome is “inactive”.

Q: Which outcome does the source give for `Clc1ccc(Cn2cc(/C=N/n3cnnc3)c3ccccc32)cc1` here?
A: The outcome was “inactive”.

Q: Which outcome does the source give for `Nc1nc(Sc2ncccc2[N+](=O)[O-])n[nH]1` here?
A: Its outcome is “inactive”.

Q: With `Cc1nnnn1/C(=C\c1ccccc1)C(=O)OCC(=O)NC1CCCCC1` as the molecule, how does the outcome read?
A: Its outcome is “inactive”.
